According to PubChem BioAssay (NCI):
The panel holds about 83,000 compounds, 20% with a hit somewhere; the sample as a whole holds those more often.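 Single-dose data. Exposure time 48 hours. Values below 10 considered active.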 Unmarked numbers belong to inactive results. Active and inactive are the calls of the source.

test system: HL-60(TB) leukemia; test: NCI-60 one-dose screen, 48 h (100 = growth as untreated, 0 = no growth, -100 = all killed); conditions: 10 µM unless noted

| SMILES | growth |
| --- | --- |
| O=C(COc1ccc(/C=C2\Oc3ccc4ccccc4c3C2=O)cc1)c1ccc([N+](=O)[O-])cc1 | 75.9% |
| CCCCCOC(=O)c1c(C)[nH]c(/C=C2\N=C(c3ccc[nH]3)C=C2OC)c1C | -14.7% (active) |
| Nc1ncn([C@@H]2O[C@H](CO)[C@@H](O)[C@H]2O)c(=O)n1 | -2.84% (active) |
| Cc1sc2nc(CSc3nnc(-c4ccco4)o3)[nH]c(=O)c2c1C | 68.6% |
| CCNC(=O)Oc1ccc[nH]c1=O | 94.1% |
| O=C1/C(=C/c2ccc([N+](=O)[O-])s2)Oc2ccc(Cl)cc21 | -20.6% (active) |
| CCCCNC(=O)Oc1ccc(/C(=C(/CC)Cc2ccccc2)c2ccc(OCCCN(C)C)cc2)cc1 | 78% |
| Nc1ccc(Oc2ccccc2)c(Cl)c1 | 119% |
| COc1cc2c(cc1OC)-c1cc(OC)c(OC)cc1C(CN(C)C)C2 (configuration not stated) | 69.8% [100 µM] |
| CN(C)CCCn1c2c(c3ccncc3c1=O)C(=O)c1ccccc1-2 | -19.8% (active) |
| COc1ccc(/C=N/Nc2cc(=O)[nH]c3ccc(C)cc23)cc1 | 94.2% |
| Nc1ncnc2c1N=C(c1ccc(F)cc1)CC(c1cccc(Nc3ccnc4cc(Cl)ccc34)c1)N2 (configuration not stated) | 83.6% |
| CCOC(=N)CC(=O)Nc1cccc(C)c1Cl | 111% |
| O=C(Nc1ccc(N2CCNCC2)cc1)c1[nH]ncc1Nc1ncnc2sc3c(c12)CCC3 | -49.6% (active) |
| COc1cccc2c1Cc1ccccc1-2 | 97.5% |
| COc1ccc(/C(C)=C(\c2ccc(OCCN3CCCCCC3)cc2)c2ccc(OC(=O)c3ccccc3)cc2)cc1 | 31.2% |
| CCOC(=O)C/C(C)=N\O | 94.5% |
| CCOC(=O)c1c(C)nc2c(c1N)/C(=C/c1ccc(OC)cc1)C(=O)N2Cc1ccc(F)cc1 | 4.72% (active) |
| CC(C)=CCCC(C)C1=C(O)C(=O)C(C)=CC1=O (configuration not stated) | -47.1% (active) |

| SMILES | growth |
| --- | --- |
| C=C1C(=O)O[C@H]2[C@H]1CC/C(COC(=O)NCc1cn(C)c3ccccc13)=C\CC[C@@]1(C)O[C@@H]21 | -48.5% (active) |
| CC[C@@H]1NC(=O)[C@H]([C@H](O)[C@H](C)C/C=C/c2ccc(CN3C(=O)C(C)=C(C)C3=O)cc2)N(C)C(=O)[C@H](C(C)C)N(C)C(=O)[C@H](CC(C)C)N(C)C(=O)[C@H](CC(C)C)N(C)C(=O)[C@@H](C)NC(=O)[C@H](C)NC(=O)[C@H](CC(C)C)N(C)C(=O)[C@H](C(C)C)NC(=O)[C@H](CC(C)C)N(C)C(=O)CN(C)C1=O | 81.2% |
| N#Cc1c(-c2ccc(F)cc2)cc(-c2cccc(Cl)c2)[nH]c1=O | 84.9% |
| COc1ccc(C(O)(CCC(C)C)C(CN2CCOCC2)c2ccc(Cl)cc2)cc1 (configuration not stated) | 20.9% |
| O=c1oc2ccc(-c3ccc(F)cc3F)cc2c(=O)n1-c1cccc(C(F)(F)F)c1 | -33.3% (active) |
| NCCNc1nc(Nc2ccc(-c3nc4ccccc4[nH]3)cc2)c2cn[nH]c2n1 | 91.9% |
| Cc1cc([N+](=O)[O-])ccc1NC(=O)c1ccc2c(c1)nc(-c1ccccc1)n2C1CCCCC1 | 64.7% |
| COc1cc(/C=C/C(=O)N2CCC=CC2=O)cc(OC)c1OC | -13.1% (active) |
| CCOC(=O)N[C@H]1CCc2cc(OC)c(OC)c(OC)c2-c2ccc(SC)c(=O)cc21 | -28.9% (active) |
| CN(C)Cc1ccc(O)c(C(=O)O)c1 | 107% |
| CCN1CCN(Cc2ccc(NC(=O)Nc3cccc(-n4ccc5c(NC(=O)c6ccccc6)nccc54)c3)cc2C(F)(F)F)CC1 | 112% |
| O=C(COc1cccc(/C=C2\COc3ccccc3C2=O)c1)c1ccccc1 | 40.3% |
| N=C1C=C(N)C(=O)c2ccccc21 | -32.8% (active) |
| CCCN=C(N)c1ccc(NC(=O)c2ccc(C(=O)Nc3ccc(C(N)=NCCC)cc3)cc2)cc1 | 77% |
| CCN1C(=O)N(CC)C2C1NN=c1s/c(=C3\C(=O)N(CC(C)(C)C)c4ccccc43)c(=O)n12 (configuration not stated) | -26.1% (active) |
| NC(=O)c1ccc(C2C3=C(CCCC3=O)OC3=C2C(=O)c2ccccc2C3=O)cc1 (configuration not stated) | -30.4% (active) |
| CC(C)(C)CC(C)(C)Nc1c(-c2ccc(C(F)(F)F)cc2)nc2cnccn12 | 79.4% |
| COC(=O)c1cccnc1 | 102% |
